Screening results deposited in PubChem by National Center for Advancing Translational Sciences (NCATS).
A selection: hits, their analogues and other compounds. The true share with any hit is near 19%.
Pf growth 96h: Primary qHTS for delayed death inhibitors of the malarial parasite plastid, 96 hour incubation; actives 6.9% (n = 320,000); Potency, µM (doses to about 28.7 µM), for inactives: at the top dose activity change, negative = inhibition, hits mostly inhibitors; P. falciparum luciferase reporter growth, 96 h; note: potency is the fitted concentration of half-maximal effect; % is set by controls: 0 for no effect and ±100 for the full control effect
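Two-generation exposure (96 h) targets delayed-death phenotype. Reporter parasites carrying integrated firefly luciferase, in red cells at 2% hematocrit and 0.05% parasitemia final, kept at 37 C, 5% CO2; luminescence loss indicates inhibition.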
AMA1 RON2 block: qHTS for Inhibitors of AMA1-RON; Towards Development of Antimalarial Drug Lead: Primary Screen; Plasmodium falciparum AMA1 (3D7) - RON2 peptide interaction; AlphaScreen AMA1-biotinylated RON2 peptide binding; Potency, µM (series often up to 58.2 µM), inactives show at the highest dose activity change, negative = inhibition, hits mostly inhibitors; actives 0.2% (n = 360,000); AID 720542, 2013;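 note: potency is the fitted concentration of half-maximal effect; 0% = vehicle wells and -100% = peptide control; nearly all actives have a fitted effect of over 45% in size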
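AMA1 (3D7) with his tag at 25 nM final met compounds first, then biotinylated RON2 peptide at 25 nM; detection used donor plus acceptor beads, 10 µg/mL apiece, read by AlphaScreen after 30 min at room temperature.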
SARS PLpro yeast: qHTS of Yeast-based Assay for SARS-CoV PLP; S. cerevisiae expressing SARS-CoV PLpro, growth rescue; Potency, µM (series often up to 32.9 µM), without a hit: top-dose activity, positive = growth rescue, most hits filed as activators; actives 0.19% (n = 330,000); AID 485353, 2010; calls by dose curve; note: potency is the fitted concentration of half-maximal effect; 0% is about no effect; nearly all actives have a fitted effect of over 55% in size
Shiga toxin inh: A qHTS for Small Molecule Inhibitors of Shiga Toxin | Vero cells, Shiga toxin protein synthesis inhibition reporter | inhibition, % at 38.7 µM | actives 9.2% (n = 290,000) | AID 2315, 2010; in the data active = inhibition mostly above about 28%, no sharp cut-off; inactive = mostly below about 43%; note: 0% is about no effect
Pf growth 48h: Primary qHTS for delayed death inhibitors of the malarial parasite plastid, 48 hour incubation. P. falciparum luciferase growth in erythrocytes, 48 h. Potency, µM (highest dose often 28.7 µM), without a hit: top-dose activity change, negative = inhibition, usual class: inhibitors. actives 5.9% (n = 310,000). AID 504832, 2011; note: potency is the fitted concentration of half-maximal effect; % is set by controls: 0 for no effect and ±100 for the full control effect
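Compounds are pin-transferred into medium, infected erythrocytes (2% hematocrit, 0.1% parasitemia final) are added, and plates sit one parasite generation at 37 C in 5% CO2. Detection reagent is then added and luminescence measured.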
CHX counter: Cycloheximide Counterscreen for Small Molecule Inhibitors of Shiga Toxin; cell reporter, cycloheximide protein synthesis inhibition counterscreen; max response, %; actives 12% (n = 300,000); AID 2314, 2010; in the data active = max response mostly above about 13%, no sharp cut-off; inactive = mostly below about 14%; note: read at 38.3 µM for the half of the compounds with a filed dose; 0% is about no effect
Numbers without * were called inactive; i = inactive; ? = inconclusive; nt = no result given; [ ] = remark or other dose. Unless noted, calls come from the whole dose curve; as a rule, active = well fitted curve in the direction sought with a large enough effect; inconclusive = small, poorly fitted or top-dose-only effect, or another doubt; inactive = no such curve, though single readings can be large; an effect the other way counts as inactive or inconclusive.

SMILES	Pf growth 96h	AMA1 RON2 block	SARS PLpro yeast	Shiga toxin inh	Pf growth 48h	CHX counter
COc1cccc(NC(=O)c2cccc(Cl)c2)c1	163%	-2%	5%	nt	94%	nt
COc1ccc(C(=O)NCCc2nnc(SCC(=O)Nc3ccccc3C(C)C)n2C)cc1	?	1%	-5%	-12	nt	6
COc1ccc(CCNC(=O)/C(C#N)=C/c2cccc(OCc3ccccc3)c2)cc1OC	12µM*	?	9%	34	?	11
O=C(NCc1ccc2c(c1)OCO2)c1cc(-c2ccccc2)nn1CC1CC(c2cccnc2)=NO1 (stereo unspecified)	nt	-5%	nt	nt	nt	nt
C=C(C)CSc1nnc(-c2ccccc2)n1N	-22%	-1%	nt	75*	30%	24*
Cc1ccc(NC(=O)N2CCC(=O)N2)cc1	48%	4%	2%	77*	26%	37*
O=S1(=O)CCOCCCN1Cc1ccccc1Br	-14%	-2%	-2%	-12	9%	-4
COc1ccc(NC(=O)/C(Cl)=C(/Cl)S(=O)Cc2ccccc2Cl)cn1 (stereo unspecified)	7.4µM*	-15%	-25%	-10	?	-10
CN1C[C@H](CO)C[C@@H]2c3cccc4[nH]cc(c34)C[C@H]21	6%	2%	3%	-6	-2%	-1
Cc1cc(=O)[nH]c(SCC(=O)Nc2ccc(F)c([N+](=O)[O-])c2)n1	?	15%	5%	-12	0%	-3
Cc1ccc(/C=N/NC(=O)CSc2nc3ccccc3[nH]2)o1	?	-7%	1%	21	-8%	18*
CCN(C(=O)CCc1nnc2ccc(NCc3ccco3)nn12)c1ccccc1	?	2%	-4%	-4	?	-1
O=C(CSc1nnc(Cc2cc(=O)[nH]c(=O)[nH]2)n1-c1ccc(F)cc1)NC1CCCC1	5.9µM*	18%	-8%	-8	nt	-2
COc1ccccc1NC(=O)c1ccc2nc(C)sc2c1	?	10%	3%	83*	-26%	46*
O=C(CS(=O)(=O)c1ccccc1)N1CCc2ccccc21	0.83µM*	8%	-2%	74*	54%	40*
Cc1ccoc1C(=O)NCCNc1ccc(Cl)cc1[N+](=O)[O-]	?	-3%[11.6 µM]	-45%	27	25%	14*
COc1cc(NC(=O)c2ccc(Cl)cc2)c(OC)cc1NC(=O)CN1CCCCC1	-16%	?	3%	14	-18%	21
C/C(=N\N=C(/N)c1nonc1N)c1ccc2c(c1)OCO2	167%	10%	0%	55*	297%	81*
C=C(C)C1CCC(C)C(OC(C)=O)C1 (stereo unspecified)	nt	nt	nt	-2	nt	-7
Cc1ccc(NC(=O)c2cc(C)on2)cc1	0%	7%	8%	62	110%	56*
Cc1ccc(C(=O)N2CCN(S(=O)(=O)c3ccc(C)cc3)CC2)cc1	13µM*	-12%	24%	-8	-17%	-1
CC(Oc1ccc(F)cc1)C(=O)Nc1ccccc1N1CCCCC1 (stereo unspecified)	12µM*	6%	-4%	10	?	-3
CCN(CC(=O)NCc1cccs1)c1ccc(S(=O)(=O)N2CCN(C)CC2)cn1	1%	-4%	-2%	5	-4%	-2
O=C(CSc1nnc(-c2ccc(O)cc2)o1)Nc1cccc(O)c1	?	6%	2%	64	27%	24*
COc1ccc(CC(O)CO)cc1OCc1ccccc1 (stereo unspecified)	nt	-5%	nt	nt	nt	nt
SMILES	Pf growth 96h	AMA1 RON2 block	SARS PLpro yeast	Shiga toxin inh	Pf growth 48h	CHX counter
Cc1cc(N/N=C/c2cccc(Cl)c2)nc(NCc2ccccc2)n1	?	-18%	-31%	31	0.83µM*	23*
COc1cccc(OC(=O)c2cc3ccccc3oc2=O)c1	?	-20%	-2%	-18	-2%	10
CC(C)OC(=O)Cn1nnc2c(cnn2-c2ccccc2)c1=O	-29%	5%	3%	65*	130%	46*
O=C(CSc1nnc(-c2ccc(O)cc2)o1)Nc1ccc2c(c1)OCCO2	i	-20%	4%	39*	229%	25*
CCC1=Nc2cc(C(=O)NCCCOC)ccc2Sc2ccccc21	-41%	-11%	-1%	-9	nt	-5
COc1cc(CN(CCc2c(C)[nH]c3ccc(C)cc23)C(=S)NC(C)(C)C)cc(OC)c1OC	2.6µM*	-10%	3%	-21	?	-4
CN(C(=S)NC(=O)/C=C/c1ccc(F)cc1)C1CCCCC1	?	32%	10%	24	?	17
O=C(CSc1nc2ccccc2[nH]1)Nc1cc(C(F)(F)F)ccc1N1CCOCC1	5.2µM*	-6%	-1%	-23	?	-3
CCCNC(=O)C1(C)CCN(Cc2cc3ccccc3o2)C1 (stereo unspecified)	nt	2%	nt	nt	nt	nt
O=C(CCS(=O)(=O)c1ccccc1)N1CCN(c2ccc(F)cc2)CC1	?	-6%	2%	71*	74%	52*
N#Cc1cc2c([nH]c1=O)CCCC2	-1%	12%	2%	1	-7%	-5
Nc1cc2ccccc2oc1=O	?	0%	3%	-6	nt	-1
CC1=CC(C)(C)Nc2ccc(OC(=O)CN3C(=O)c4ccccc4C3=O)cc21	31%	?	0%	55*	15µM*	35*
CNC(=O)COC(=O)c1cc(-c2ccccc2)nn1-c1ccccc1	0%	-8%	0%	-7	16%	-5
O=C(O)[C@@H]1CSCN1	-15%	nt	nt	nt	-6%	nt
Cc1cc(C)c(C)c(S(=O)(=O)N2CCC(C(=O)Nc3ccc(S(=O)(=O)N4CCOCC4)cc3)CC2)c1C	?	14%	-2%	-8	?	9
CCOC(=O)C1=C(CCc2ccccc2)NC(=O)NC1c1cccc([N+](=O)[O-])c1 (stereo unspecified)	56%	-3%	3%	-2	?	4
O=C(Nc1ccn(CCCNCCCN2CCCC2=O)c(=O)n1)OCc1ccccc1	nt	35%	nt	nt	nt	nt
CN1CCN(c2ccccc2NC(=O)c2ccc(-c3cccc(Cl)c3)o2)CC1	-16%	?	-4%	-1	?	-4
